# Reference: PubChem BioAssay (NCATS)
# Records with an inconclusive call do not appear. The source made the active and inactive calls. The call rests on the fitted dose curve; in most records, active means well fitted inhibition curve with a large enough effect; inconclusive means small, poorly fitted or top-dose-only effect; inactive means flat fitted curve, though single readings scatter.
# Target: Voltage-gated inwardly rectifying potassium channel KCNH2 (Homo sapiens) (UniProt Q12809)
# Test: qHTS Assay for Small Molecule Inhibitors of the Human hERG Channel Activity (AID 588834);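 further: lower thallium flux fluorescence means stronger hERG block; nearly all actives have a fitted effect of over 50% in size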; further: potency means the concentration at half of the fitted maximal effect; on activity change, negative = inhibition: top concentration of the series differs between compounds; on the % scale 0 is the no-effect control and ±100 the full control effect
# Conditions: U2OS BacMam hERG, FluxOR thallium flux fluorescence; series mostly up to 46.1 µM; activity change, negative = inhibition: at the top concentration
# Outline: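 Step 1: BacMam hERG transduction of U2OS, 4 hrs RT. Step 2: overnight 37 °C, plate 2000 cells/well, 4 hr. Step 3: FluxOR load, compound 10 min, stimulate, read fluorescence.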
# Sequence of Voltage-gated inwardly rectifying potassium channel KCNH2 (Homo sapiens) (Q12809 whole entry, looked up): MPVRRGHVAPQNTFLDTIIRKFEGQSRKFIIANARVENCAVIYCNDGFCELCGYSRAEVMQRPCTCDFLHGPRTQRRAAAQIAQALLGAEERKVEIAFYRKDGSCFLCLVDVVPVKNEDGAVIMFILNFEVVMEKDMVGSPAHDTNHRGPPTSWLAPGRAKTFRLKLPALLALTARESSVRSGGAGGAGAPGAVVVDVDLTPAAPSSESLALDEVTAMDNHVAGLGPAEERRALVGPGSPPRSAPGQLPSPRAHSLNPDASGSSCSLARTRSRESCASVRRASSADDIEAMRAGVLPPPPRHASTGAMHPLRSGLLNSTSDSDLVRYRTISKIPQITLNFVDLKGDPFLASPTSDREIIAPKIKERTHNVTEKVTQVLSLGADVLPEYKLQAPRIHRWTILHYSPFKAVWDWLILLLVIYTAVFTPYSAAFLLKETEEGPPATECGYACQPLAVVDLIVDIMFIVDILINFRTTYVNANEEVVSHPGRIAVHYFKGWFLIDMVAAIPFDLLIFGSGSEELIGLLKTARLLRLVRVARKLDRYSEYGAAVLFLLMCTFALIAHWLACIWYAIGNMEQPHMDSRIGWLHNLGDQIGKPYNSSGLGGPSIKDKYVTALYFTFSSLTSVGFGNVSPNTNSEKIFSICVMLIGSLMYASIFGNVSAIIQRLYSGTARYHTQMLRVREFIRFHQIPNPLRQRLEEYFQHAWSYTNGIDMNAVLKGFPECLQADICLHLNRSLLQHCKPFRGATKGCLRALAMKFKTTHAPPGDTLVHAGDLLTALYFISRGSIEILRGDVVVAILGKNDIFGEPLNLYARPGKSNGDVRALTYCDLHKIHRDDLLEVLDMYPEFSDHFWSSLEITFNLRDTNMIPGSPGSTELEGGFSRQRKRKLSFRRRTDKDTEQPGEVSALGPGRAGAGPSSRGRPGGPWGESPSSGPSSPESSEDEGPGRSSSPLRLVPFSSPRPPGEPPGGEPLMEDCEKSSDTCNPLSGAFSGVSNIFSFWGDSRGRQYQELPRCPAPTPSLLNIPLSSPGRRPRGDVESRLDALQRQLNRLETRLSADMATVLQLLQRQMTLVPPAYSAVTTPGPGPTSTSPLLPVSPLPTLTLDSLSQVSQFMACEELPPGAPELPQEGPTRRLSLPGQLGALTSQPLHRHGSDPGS
Structure (SMILES),"activity change, negative = inhibition",Potency
CC(C)Cn1cnc2c1c(=O)n(C)c(=O)n2C,20.7% (inactive),–
CO[C@H]1C=CO[C@@]2(C)Oc3c(C)c(O)c4c(O)c(c(/C=N/N5CCN(C)CC5)c(O)c4c3C2=O)NC(=O)/C(C)=C\C=C[C@H](C)[C@H](O)[C@@H](C)[C@@H](O)[C@@H](C)[C@H](OC(C)=O)[C@@H]1C,26.6% (inactive),–
CCOC(=O)[C@H](CCc1ccccc1)N[C@@H](C)C(=O)N1[C@H](C(=O)O)C[C@@H]2CCC[C@@H]21,13.3% (inactive),–
CC(C)(Cc1c[nH]c2ccccc12)NCC(O)COc1ccccc1C#N (stereo not drawn),–,2.82 µM (active)
CC(=C(CCOC(=O)C(C)C)SSC(CCOC(=O)C(C)C)=C(C)N(C=O)Cc1cnc(C)nc1N)N(C=O)Cc1cnc(C)nc1N,-37% (inactive),–
CCCCCCCCCCC[C@@H](C[C@@H]1OC(=O)[C@H]1CCCCCC)OC(=O)[C@H](CC(C)C)NC=O,-1.89% (inactive),–
C[C@H]1[C@H]2CC[C@H]3[C@@H]4CC=C5C[C@@H](N(C)C)CC[C@]5(C)[C@H]4CC[C@]23CN1C,6.94% (inactive),–
CCc1cc(Cl)c(OC)c(C(=O)NC[C@@H]2CCCN2CC)c1O,–,2.82 µM (active)
CC(CNC1CCCCC1)OC(=O)c1ccccc1 (stereo not drawn),-11% [at 20.6 µM] (inactive),–
C=C1c2cccc(O)c2C(O)=C2C(=O)[C@]3(O)C(O)=C(C(N)=O)C(=O)[C@@H](N(C)C)[C@@H]3[C@@H](O)[C@H]12,-7.67% [at 20.6 µM] (inactive),–
O=C(Oc1cccc2cccnc12)c1ccccc1,16.6% (inactive),–
O=C1OC2(c3ccccc31)c1cc(Br)c(O)c(Br)c1Oc1c2cc(Br)c(O)c1Br,–,5.62 µM (active)
CC(C)[C@@H]1CC[C@@H](C)CC1=O,-19.7% (inactive),–
COc1cc(O)c(C(=O)c2ccccc2)cc1S(=O)(=O)O,-2.54% (inactive),–
CCCCC(CC)CN1CN(CC(CC)CCCC)CC(C)(N)C1 (stereo not drawn),–,4.47 µM (active)
OC[C@H]1O[C@@H](Oc2ccc(O)cc2)[C@H](O)[C@@H](O)[C@@H]1O,13.1% (inactive),–
CC(O)Cn1cnc2c1c(=O)n(C)c(=O)n2C (stereo not drawn),-3.74% [at 20.6 µM] (inactive),–
CCCN(CCc1cccs1)[C@H]1CCc2c(O)cccc2C1,–,1 µM (active)

Structure (SMILES),"activity change, negative = inhibition",Potency
CCc1nn(CCCN2CCN(c3cccc(Cl)c3)CC2)c(=O)n1CCOc1ccccc1,–,1 µM (active)
CCN[C@@H]1C[C@H](N)[C@@H](OC2OC(CN)=CCC2N)[C@H](O)[C@H]1O[C@H]1OC[C@](C)(O)[C@H](NC)[C@H]1O (stereo partly drawn),16.3% (inactive),–
Cc1cn([C@H]2C[C@H](F)[C@@H](CO)O2)c(=O)[nH]c1=O,0.731% (inactive),–
CCO[C@@H]1O[C@H](C(COCc2ccccc2)OCc2ccccc2)[C@H](OCc2ccccc2)[C@H]1O (stereo partly drawn),-35.7% [at 20.6 µM] (inactive),–
CCN(CC)CCOC(=O)C(Cc1cccc2ccccc12)CC1CCCO1 (stereo not drawn),–,7.94 µM (active)
C[C@@]12C(=O)OC(=O)[C@]1(C)C1CCC2O1,2.73% [at 20.6 µM] (inactive),–
CCN1CCCC(OC(=O)C(c2ccccc2)c2ccccc2)C1 (stereo not drawn),–,7.94 µM (active)
Nc1nc(Cl)nc2c1ncn2[C@@H]1O[C@H](CO)[C@@H](O)[C@@H]1F,7.1% (inactive),–
C[C@H]1O[C@@H](O[C@H]2CC[C@@]3(C)[C@H](CC[C@@H]4[C@@H]3C[C@@H](O)[C@]3(C)[C@@H](C5=CC(=O)OC5)CC[C@]43O)C2)C[C@H](O)[C@@H]1O[C@H]1C[C@H](O)[C@H](O[C@H]2C[C@H](O)[C@H](O[C@@H]3O[C@H](CO)[C@@H](O)[C@H](O)[C@H]3O)[C@@H](C)O2)[C@@H](C)O1,2.38% (inactive),–
N#C/C(=C1\SCC(c2ccccc2Cl)S1)n1ccnc1 (stereo not drawn),4.13% (inactive),–
C[C@@H](O)[C@H]1C(=O)N2C(C(=O)O)=C([C@H]3CCCO3)S[C@H]12,-5.72% (inactive),–
O=C1c2cccc3c2[C@H](CCC3)CN1[C@@H]1CN2CCC1CC2,–,12.6 µM (active)
CC(C)(C)NCC(O)COc1cccc2c1C[C@H](O)[C@H](O)C2 (stereo partly drawn),6.16% [at 20.6 µM] (inactive),–
NC(N)=NN=C(/C=C/c1ccc([N+](=O)[O-])o1)/C=C/c1ccc([N+](=O)[O-])o1,–,0.0891 µM (active)
N[C@H](C(=O)O)[C@@H](O)c1ccc(O)c(O)c1,10.2% (inactive),–
COc1cc(C(=O)N2CCCCCCC2)cc(OC)c1OC,7.95% (inactive),–
CN(C)CCOC(=O)C(c1ccccc1)C1(O)CCCC1 (stereo not drawn),0.576% (inactive),–
CCN1CCN(C(=O)N[C@@H](C(=O)N[C@@H]2C(=O)N3C(C(=O)O)=C(CSc4nnnn4C)CS[C@H]23)c2ccc(O)cc2)C(=O)C1=O,4.17% (inactive),–

# Target: Luciferin 4-monooxygenase (Photinus pyralis) (UniProt P08659)
# Sequence (P08659 whole entry, looked up): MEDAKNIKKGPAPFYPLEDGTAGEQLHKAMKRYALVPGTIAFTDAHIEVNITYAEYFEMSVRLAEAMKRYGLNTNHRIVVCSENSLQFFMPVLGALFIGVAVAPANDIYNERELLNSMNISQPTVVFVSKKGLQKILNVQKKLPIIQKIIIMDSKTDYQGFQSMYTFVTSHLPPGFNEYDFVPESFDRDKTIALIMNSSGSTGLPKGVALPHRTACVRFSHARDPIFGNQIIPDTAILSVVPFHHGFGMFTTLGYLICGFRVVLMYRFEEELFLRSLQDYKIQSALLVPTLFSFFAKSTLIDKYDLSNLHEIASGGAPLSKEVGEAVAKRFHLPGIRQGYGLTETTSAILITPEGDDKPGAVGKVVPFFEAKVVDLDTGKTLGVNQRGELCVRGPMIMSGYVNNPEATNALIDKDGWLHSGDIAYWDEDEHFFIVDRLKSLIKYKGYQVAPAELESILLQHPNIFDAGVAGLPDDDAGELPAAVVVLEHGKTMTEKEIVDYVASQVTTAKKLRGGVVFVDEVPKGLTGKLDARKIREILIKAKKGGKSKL
# Test: Biochemical firefly luciferase enzyme assay for NPC (AID 624030);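 further: purified P. pyralis luciferase at 10 nM with luciferin and ATP substrate; 0% = DMSO and -100% = full luciferase inhibition by PTC124 control; nearly all actives have a fitted effect of over 70% in size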
# Conditions: purified P. pyralis luciferase, luminescence, 5 min; series mostly up to 58.6 µM; activity change, negative = inhibition: at the top concentration
# Outline: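 Counter-screen for direct inhibition of the luciferase enzyme by approved-drug library compounds, run at 10 nM enzyme in 50 mM Tris acetate (final). Luminescence was read within 5 min of enzyme-buffer addition and normalized to PTC124 versus DMSO (0%).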
Structure (SMILES),"activity change, negative = inhibition",Potency
CC(C)Cn1cnc2c1c(=O)n(C)c(=O)n2C,2.3% (inactive),–
CC(C)(Cc1c[nH]c2ccccc12)NCC(O)COc1ccccc1C#N (stereo not drawn),7.17% (inactive),–
CCc1cc(Cl)c(OC)c(C(=O)NC[C@@H]2CCCN2CC)c1O,–,inactive
COc1cc(O)c(C(=O)c2ccccc2)cc1S(=O)(=O)O,-2.18% (inactive),–
CCCN(CCc1cccs1)[C@H]1CCc2c(O)cccc2C1,6.78% (inactive),–
CCc1nn(CCCN2CCN(c3cccc(Cl)c3)CC2)c(=O)n1CCOc1ccccc1,1.68% (inactive),–
COc1cc(C(=O)N2CCCCCCC2)cc(OC)c1OC,2.33% (inactive),–
